# Compounds with a hit are over-represented: about 9.2% of the library has one in this group of screens.
# FLuc modulator: firefly luciferase modulation, counter-screen for miR-21 project. P08659. purified FLuc, Km substrates, luminescence inhibition. Potency, µM (series often up to 57.5 µM), without a hit: at the top dose activity change, negative = inhibition, hits mostly inhibitors. 360,000 tested, 6.9% active;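 also: plate controls were vehicle for no effect and reference inhibitor for full effect; nearly all actives have a fitted effect of over 55% in size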
# Target sequence (P08659 whole entry, looked up): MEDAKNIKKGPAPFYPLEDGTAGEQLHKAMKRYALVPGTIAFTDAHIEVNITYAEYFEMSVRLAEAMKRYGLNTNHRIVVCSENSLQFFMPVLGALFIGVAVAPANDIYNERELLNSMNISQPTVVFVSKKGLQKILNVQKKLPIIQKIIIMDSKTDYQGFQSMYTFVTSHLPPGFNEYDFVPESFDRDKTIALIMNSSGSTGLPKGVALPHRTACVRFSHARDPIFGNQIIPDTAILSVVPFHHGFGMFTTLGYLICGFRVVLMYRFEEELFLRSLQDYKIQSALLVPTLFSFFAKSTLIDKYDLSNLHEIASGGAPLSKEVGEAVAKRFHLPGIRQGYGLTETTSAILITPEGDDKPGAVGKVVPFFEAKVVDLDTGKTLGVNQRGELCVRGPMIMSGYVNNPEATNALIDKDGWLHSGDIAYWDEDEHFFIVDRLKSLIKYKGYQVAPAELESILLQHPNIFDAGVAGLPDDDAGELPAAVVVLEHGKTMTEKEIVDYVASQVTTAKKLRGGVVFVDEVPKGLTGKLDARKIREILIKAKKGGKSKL
#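 Biochemical qHTS of compounds, final roughly 60 µM downward over six points, against 10 nM purified firefly luciferase using Km concentrations of substrates (10 uM D-luciferin, 10 uM ATP) in Tris acetate pH 7.5 buffer; luminescence output.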
# Rab9 promoter act: activators of Rab9 promoter. Huh7 Rab9 promoter-luciferase reporter, luminescence, 24 h. Potency, µM (highest dose often 9.22 µM), without a hit: at the highest dose activation, negative = inhibition, hits mostly activators. 320,000 tested, 2.8% active. AID 485297; also: % of control where 0% means no effect; nearly all actives have a fitted effect of over 60% in size
#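 Huh7 reporter line, Rab9 promoter upstream of luciferase. Compound exposure 24 h at 37 °C in reduced-serum medium with 10% FBS. Read-out: luminescence.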
# ELG1 genotoxic: genotoxicity induction in ELG1-luciferase HEK293T cells | Potency, µM (doses to about 46 µM), inactives show at the highest dose activity change, positive = activation, hits mostly activators | HEK293T ELG1-luciferase reporter, luminescence, 16 h | 330,000 tested, 1.3% active; also: % of control where 0% means no effect; nearly all actives have a fitted effect of over 60% in size
#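 HEK293T cells expressing luciferase-tagged ELG1 were treated with compound or DMSO for 16 hr at 37°C. Luciferase activity was then read after 30 min with ONE-Glo at room temperature; rising signal flags genetic stress.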
# NPC1 prom act: activators of NPC1 promoter; Huh7 NPC1 promoter luciferase reporter, 24 h; Potency, µM (doses to about 9.22 µM), for the others: at the top dose activation, actives largely listed as activators; 320,000 tested, 2.4% active; AID 485313; also: % of control where 0% means no effect; nearly all actives have a fitted effect of over 60% in size
#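 Compounds in DMSO were transferred onto Huh7 NPC1-luciferase reporter cells pre-incubated 2 h; after 24 h at 37 °C, Amplite reagent was dispensed and luminescence recorded 10 min later.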
# ELG1 repair inh: blocks ELG1-dependent DNA repair in HEK293T cells | AID 504467 | Potency, µM (highest dose often 46.1 µM), inactives show top-dose activity change, negative = inhibition, usual class: inhibitors | 330,000 tested, 2.3% active | HEK293T ELG1-luciferase reporter, luminescence, 16 h; DNA damage induced by 5-fluorouridine; also: % is scaled to controls: 0 for no effect and ±100 for the full control effect; nearly all actives have a fitted effect of over 55% in size
#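 In this reporter screen, reduction of luminescence relative to DMSO vehicle indicated activity. Compounds and 5-fluorouridine were added together to 2,000 cells per well, incubated for 16 hr at 37 °C, then developed with ONE-Glo.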
# SMN2 splice enh: increases expression of the SMN2 splice variant; 210,000 tested, 2.8% active; Potency, µM (highest dose often 46.1 µM), without a hit: at the highest dose activity change, positive = activation, most hits filed as activators; HEK293 SMN2-luciferase splicing reporter, luminescence, 30-36 h; also: % of control where 0% means no effect; nearly all actives have a fitted effect of over 55% in size
#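 HEK293 cells carry an SMN2 minigene-luciferase reporter in which exon 7 inclusion puts luciferase in frame. Cells were seeded at 2000 cells/well, attached for 10-12 hours, then exposed to compounds for 30-36 hours at 37C before ONE-Glo luminescence.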
# Active calls of the source: *; ? = inconclusive; / = no result shown; [ ] = dose if it differs, or a comment. Calls follow the shape of the dose curve; as a rule, active = well fitted curve in the direction sought with a large enough effect; inconclusive = small, poorly fitted or top-dose-only effect, or another doubt; inactive = no such curve, though single readings can be large; an effect the other way counts as inactive or inconclusive. Potency is read from the fitted curve at half-maximal effect.
SMILES,FLuc modulator,Rab9 promoter act,ELG1 genotoxic,NPC1 prom act,ELG1 repair inh,SMN2 splice enh
CC(C)C[C@@H](CC(=O)N[C@H](CC(=O)N[C@@H]1CCCC[C@H]1C(=O)N[C@H](CC(=O)N[C@@H](CCC(=O)O)CC(=O)O)Cc1ccccc1)C(C)C)NC(=O)[C@@H]1CCCC[C@H]1N,/,/,/,/,/,-2.1%
CCOC(=O)c1cnc2cc(C(F)(F)F)ccc2c1Nc1cc(C)ccc1OC,-6.9%,/,/,/,/,9.2%
c1ccc(-c2cn(C[C@H]3CC[C@H](Cn4cc(-c5ccccn5)nn4)O3)nn2)nc1,-1.6%,-1.5%,0.3%,3.1%,14.1%,/
Brc1cccc(C2Nc3cccc4cccc(c34)N2)c1,?,8.5%,-1.4%,16.5%,0.0%,/
c1ccc(-n2ncc3c(NC4CCCC4)ncnc32)cc1,4.78µM*,/,/,/,/,/
C=CCn1c(C)cc(C(=O)COC(=O)/C=C/c2cccc(OC)c2)c1C,?,1.2%,-2.5%,0.0%,-23.6%,-1.4%
CCN(CC)c1ccc(-c2nn3c(-c4cccnc4)nnc3s2)cc1,21.3µM*,-20.2%,-7.0%,-22.8%,-13.0%,2.2%
N#C/C(=C/c1cccs1)c1nc2ccccc2[nH]1,?,2.82µM*,?,?,?,?
Cc1ccc(C(=O)Nc2ccc3nccnc3c2)cc1,0.953µM*,0.447µM*,?,0.891µM*,?,3.16µM*
O=C(OCC1CC(c2ccccn2)=NO1)c1ccc(Br)cc1 (stereo not given),16.9µM*,9.0%,12.8%,11.8%,?,-5.4%
O=C1C=C(Nc2ccc(O)cc2)C(=O)c2ccccc21,5.36µM*,?,?,0.6%,?,/
O=C(NCC(=O)N1CCCC(C(F)(F)F)C1)c1ccc(Oc2ccccc2)cc1 (stereo not given),0.269µM*,2.51µM*,?,?,?,/
CCOc1ccc2nc(N3CCC(C(=O)N4CCN(c5ncccn5)CC4)CC3)sc2c1,12µM*,17.4%,-0.5%,?,6.5%,/
Clc1nc2c(-c3ccccc3)nnn2c2ccccc12,1.51µM*,-1.2%,-10.3%,0.1%,?,/
CC(C)(C)OC(=O)N/N=C/c1c[nH]c2ccccc12,9.53µM*,25.1%,15.2%,22.4%,?,/
Cn1c2c(c(=O)[nH]c1=O)C(c1ccc(O)cc1)C1=C(N2)c2ccccc2C1=O (stereo not given),16.9µM*,-3.9%,0.6%,-11.0%,?,-18.0%
Cc1cc2c(C)nc(-c3ccccc3)nc2o1,19µM*,?,16.4µM*,?,?,28.2µM*
O=C(CSc1nnc(-c2ccccn2)n1Cc1ccccc1)Nc1ccc2c(c1)OCO2,-1.2%,-3.4%,-0.9%,-3.2%,20.6µM*,-17.4%
C=CCn1c(SCC(=O)NCc2ccccc2)nnc1-c1ccccc1O,-0.9%,-3.0%,-7.5%,-0.2%,18.4µM*,?
COc1cccc(NC(=O)c2cccc(C(=O)Nc3cccc(OC)c3)n2)c1,?,-2.5%,1.6%,-3.6%,?,/
O=c1oc2cc(O)ccc2cc1-c1ccccc1,23.9µM*,4.5%,?,?,?,/
Nc1nc2sc3c(c2c(=O)s1)CCCC3,10.7µM*,?,16.4µM*,29.2%,?,?
Cc1cc(C(=O)Nc2ccc(N3CCCCC3)cc2)no1,1.35µM*,0.282µM*,?,0.316µM*,?,/
COc1cc(/C=N/N=C(/N)c2nonc2N)cc(Br)c1OCc1cccc(C)c1,-6.2%,-7.0%,-3.2%,-1.9%,-3.9%,8.1%
Cc1cccn2cc(-c3cccc(NS(=O)(=O)c4ccc(Cl)c(Cl)c4)c3)nc12,9.53µM*,/,/,/,/,9.3%
SMILES,FLuc modulator,Rab9 promoter act,ELG1 genotoxic,NPC1 prom act,ELG1 repair inh,SMN2 splice enh
NS(=O)(=O)c1ccc2nc(NC(=O)c3ccc(Br)o3)sc2c1,9.53µM*,?,?,?,?,17.8µM*
Cc1ccc(C2C(=O)N(C3CCCCCC3)CC(=O)N2CCC2=CCCCC2)cc1 (stereo not given),2.6%,/,/,/,/,/
COc1ccc(NC(=O)COC(=O)CNC(=O)COc2ccccc2)cc1OC,0.0%,0.9%,-0.1%,2.7%,9.8%,/
Cc1ccc(CNC(=O)C(c2ccccc2)c2ccccc2)cc1,1.6%,-1.7%,0.5%,-1.7%,8.0%,/
Cc1cc(C)cc(-n2c(SCC(=O)Nc3ccccc3)nc3c(oc4ccccc43)c2=O)c1,-0.9%,/,/,/,/,-9.6%
CCOc1ccc(CCNC(=O)c2sc3nc4n(c(=O)c3c2C)CCCC4)cc1OCC,-3.1%,/,/,/,/,/
COc1ccc(OCC(=O)N/N=C(\C)c2cc3ccccc3o2)cc1,1.51µM*,14.9%,16.0%,17.4%,?,26.8%
CC(C)(C)c1ccc(C(=O)Nc2cccc(S(=O)(=O)NC3=NCCC3)c2)cc1,0.135µM*,?,2.7%,2.51µM*,?,/
O=C(c1cccs1)N1CCc2ccccc21,26.9µM*,?,?,?,?,14.1µM*
Cc1ccccc1C(=O)Nc1cccc(-c2ccc(N3CCOCC3)nn2)c1,2.13µM*,3.16µM*,?,?,?,/
CC(C)NS(=O)(=O)c1ccc(NC(=O)C(C)OC(=O)CCC(=O)c2cccs2)cc1 (stereo not given),3.9%,-11.7%,0.5%,-8.6%,-0.7%,/
Clc1ccc(CSc2nc3ccncc3[nH]2)cc1,4.78µM*,0.708µM*,2.91µM*,0.631µM*,?,11.2µM*
Cc1c(CCC(=O)NCCCCCC(=O)O)c(=O)oc2c(C)c3oc4c(c3cc12)CCCC4,?,-2.7%,3.8%,0.6%,-1.4%,/
Cc1cccc(Nc2nnc(SCC(=O)NCC3CCCO3)s2)c1 (stereo not given),/,/,4.3%,/,?,/
CCC(C)NC(=O)c1cc(-c2cccc(OC)c2)on1 (stereo not given),13.5µM*,/,/,/,/,11.2µM*
CCOc1ccc(-c2nc(-c3cccs3)c(CC(=O)O)s2)cc1OC,3.01µM*,?,?,17.4%,?,15.5%
O=C(Nc1ccc(F)cc1)Nc1ccc(Cl)cn1,-4.1%[2.3 µM],?,?,25.8%,?,?
CC(=O)c1ccc(NC(=O)c2ccc3nc(C)sc3c2)cc1,?,2.82µM*,?,2µM*,?,/
COc1cccc(/C=N/n2c(-c3n[nH]c4c3CCC4)n[nH]c2=S)c1OC,-2.8%,-1.6%,0.7%,0.9%,20.5%,/
COCCn1c(C)cc(C(=O)CN2CCCCC2)c1C,2.4%,-3.4%,5.9%,1.6%,13.1%,11.5%
Cc1ccc(S(=O)(=O)NCc2nc(-c3cccc(C)c3)no2)cc1,-19.6%,/,/,/,/,-1.9%

# Screening results from PubChem BioAssay.
